Drawing on PubChem BioAssay, this text covers composite z-score and z-score for six compounds.

For test [1], the system named is Plasmodium falciparum Sir2 (PF13_0152, Sir2A). In words: pfSir2 binders on small-molecule microarrays, primary screen, biochemical, small-molecule microarray, 635 nm fluorescence (AID 1098).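 Note: score merges spot fluorescence intensity with its signal-to-noise ratio.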 Conditions: small-molecule microarray binding, fluorescence 635 nm; higher = more signal.
Test [2] in a line: small-molecule microarray binders of probe aDKK1, primary screen, biochemical, biotinylated probe, 635/667 nm fluorescence (AID 1099).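 Note: score merges 667nm spot fluorescence with signal to noise across triplicate slides.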 Conditions: higher = more signal.
The nature of test [3]: small-molecule microarray binders of probe aCHRDL2, primary screen, biochemical, biotinylated probe, 635/667 nm fluorescence (AID 1100). As to conditions: higher = more signal.
A short description of test [4]: splicing luciferase reporter signal modulators, primary screen, spliceosome inhibition project, cell-based, HEK293, splice +/- reporter (AID 1101).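 Note: HEK293 cells carrying a splicing-competent luciferase reporter gene; test concentration not given here.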 Conditions: luminescence, 24 h, higher = more signal, called active from +8 up or from −8 down. (A reporter such as luciferase makes a cellular process visible.)
For test [5], the target named is Fibroblast growth factor 10 (Homo sapiens) (UniProt O15520). In words: FGF10 binders on small-molecule microarrays, primary screen, biochemical, small-molecule microarray, 635 nm fluorescence (AID 1102). As to conditions: FGF10 binding, fluorescence 635 nm, higher = more signal.
Test [6] relates to glycogen synthase kinase-3 (GSK3A per assay name; protocol says GSK3B). In words: GSK3 binders on small-molecule microarrays, primary screen, biochemical, small-molecule microarray, 635 nm fluorescence, GSK3A (AID 1103). Note: the record names both GSK3A and GSK3B. As to conditions: small-molecule microarray binding, fluorescence 635 nm; higher = more signal.
Test [7] concerns the target Epidermal growth factor receptor (Homo sapiens) (UniProt P00533). In words: EGFR binders on small-molecule microarrays, primary screen, biochemical, small-molecule microarray, 635 nm fluorescence (AID 1104).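 Note: score merges 667 nm emission intensity with spot signal to noise over triplicate slides.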 Conditions: EGFR binding, higher = more signal.
Test [8] concerns the target Follistatin-related protein 3 (Homo sapiens) (UniProt O95633). As to the kind of experiment: FSTL3 binders on small-molecule microarrays, primary screen, biochemical, small-molecule microarray, 635 nm fluorescence (AID 1105).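 Note: score merges emission near 667 nm and signal to noise per printed spot across three slides.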 Conditions: FSTL3 binding, higher = more signal.
Test [9] deals with Dickkopf-related protein 1 (Homo sapiens) (UniProt O94907). As to the kind of experiment: DKK1 binders on small-molecule microarrays, primary screen, biochemical, small-molecule microarray, 635 nm fluorescence scan (AID 1106).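 Note: score merges emission near 667 nm with signal to noise over three replicate slides.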 As to conditions: DKK1 binding, higher = more signal.
The subject of test [10] is Inhibin beta A chain (activin A). As to the kind of experiment: INHBA (activin A) binders on microarrays, primary screen, biochemical, small-molecule microarray, 635 nm fluorescence scan (AID 1107).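 Note: mouse activin A protein probed at 4.33 µg/mL on printed slides; score merges bound-protein fluorescence near 667 nm with spot signal-to-noise.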 Conditions: small-molecule microarray binding, higher = more signal.
Test [11] has as its system Human papillomavirus type 1a protein E7 (residues 44-93). As to the kind of experiment: HPV1a E7 fragment binders on microarrays, primary screen, biochemical, small-molecule microarray, residues 44-93, 635 nm fluorescence (AID 1108).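 Note: E7 fragment applied at 1 µg/mL in TBST for 1 h at 4 C; score combines spot fluorescence with its signal to noise ratio.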 As to conditions: small-molecule microarray binding, fluorescence 635 nm; higher = more signal.
Test [12] in a line: modulators of HCV replicon luciferase signal, primary screen, HCV replication inhibitor project, Huh7 cells, luciferase reporter (AID 1109).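 Note: huh7 hepatoma cells harbouring a luciferase neomycin HCV replicon reporter; luciferase luminescence as measure of HCV replicon replication; test concentration not given here.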 As to conditions: 48 h, higher = more signal.
For test [13], the target named is Left-right determination factor 2 (Homo sapiens) (UniProt O00292). As to the kind of experiment: LEFTY2 binders on small-molecule microarrays, primary screen, biochemical, small-molecule microarray, 635 nm fluorescence scan (AID 1110). Conditions: LEFTY2 binding, higher = more signal.
The target of test [14] is Calmodulin-1 (Homo sapiens) (UniProt P0DP23). In words: CALM1 binders on microarrays, EGTA buffer, profiling panel, biochemical, small-molecule microarray, Cy5-labelled CALM1 (AID 1111).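 Note: labelled calmodulin applied in Tris saline Tween buffer holding calcium plus EGTA and DTT.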 As to conditions: Cy5-CALM1 binding fluorescence, higher = more signal.
The target is the same in test [15]. As to the kind of experiment: calcium-bound CALM1 binders on microarrays, profiling panel, artefact control for SMM control-protein annotation, biochemical, small-molecule microarray, Cy5-labelled CALM1, plus calcium (AID 1112).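 Note: score merges spot fluorescence with signal to noise from triplicate slides.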 As to conditions: Cy5-CALM1 binding fluorescence, higher = more signal.
Test [16] in a line: small-molecule microarray binders of probe aWnt5a, primary screen, biochemical, biotinylated probe, 635/667 nm fluorescence (AID 1113).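 Note: score merges 667 nm fluorescence intensity with signal-to-noise per printed feature.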 As to conditions: higher = more signal.
Test [17] can be described thus: small-molecule microarray binders of probe aShh, primary screen, biochemical, biotinylated probe, 635/667 nm fluorescence (AID 1114).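 Note: probe is biotin-labelled aShh protein from a stem cell growth factor screen; measures binding of labelled protein to compounds printed on the slide; score merges feature fluorescence at 667 nm with signal-to-noise.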 Conditions: higher = more signal.
Test [18] is described as follows: small-molecule microarray binders of probe aNog, primary screen, biochemical, biotinylated probe, 635/667 nm fluorescence (AID 1115).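 Note: probe is biotinylated aNog protein used at 0.15 µg/mL for 1 h at 4 C; z-score combines 667 nm fluorescence of each spot with its signal to noise.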 Conditions: higher = more signal.
Test [19] concerns the target Torsin-1A-interacting protein 1 (Homo sapiens) (UniProt Q5JTV8). As to the kind of experiment: LAP1 binders from COS7 cell lysate, primary screen, small-molecule microarray, 635/667 nm fluorescence (AID 1116). Conditions: COS7-hLAP1 lysate binding, 635 nm fluorescence, higher = more signal.
Test [20] concerns the target Alpha-bungarotoxin (Bungarus multicinctus) (UniProt P60615). As to the kind of experiment: alpha-bungarotoxin binders on microarray, profiling panel, artefact control for SMM control protein annotation, biochemical, small-molecule microarray, Alexa647 label, 635/667 nm fluorescence (AID 1117). Conditions: alpha-BTX-A647 binding fluorescence, higher = more signal.

The source made the active and inactive calls.

Dickkopf-related protein 1 (Homo sapiens), sequence (O94907 whole entry, looked up): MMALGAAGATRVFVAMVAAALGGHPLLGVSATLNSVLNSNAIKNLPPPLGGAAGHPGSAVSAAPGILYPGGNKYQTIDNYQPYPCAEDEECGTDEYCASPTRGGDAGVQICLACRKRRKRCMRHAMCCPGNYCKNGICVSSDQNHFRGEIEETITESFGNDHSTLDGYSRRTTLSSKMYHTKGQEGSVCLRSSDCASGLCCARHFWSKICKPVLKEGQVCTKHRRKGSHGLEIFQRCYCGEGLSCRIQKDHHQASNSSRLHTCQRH
Alpha-bungarotoxin (Bungarus multicinctus), sequence (P60615 whole entry, looked up): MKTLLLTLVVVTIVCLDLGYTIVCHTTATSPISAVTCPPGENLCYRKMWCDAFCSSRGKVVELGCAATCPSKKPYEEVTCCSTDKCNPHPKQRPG
Left-right determination factor 2 (Homo sapiens), sequence (O00292 whole entry, looked up): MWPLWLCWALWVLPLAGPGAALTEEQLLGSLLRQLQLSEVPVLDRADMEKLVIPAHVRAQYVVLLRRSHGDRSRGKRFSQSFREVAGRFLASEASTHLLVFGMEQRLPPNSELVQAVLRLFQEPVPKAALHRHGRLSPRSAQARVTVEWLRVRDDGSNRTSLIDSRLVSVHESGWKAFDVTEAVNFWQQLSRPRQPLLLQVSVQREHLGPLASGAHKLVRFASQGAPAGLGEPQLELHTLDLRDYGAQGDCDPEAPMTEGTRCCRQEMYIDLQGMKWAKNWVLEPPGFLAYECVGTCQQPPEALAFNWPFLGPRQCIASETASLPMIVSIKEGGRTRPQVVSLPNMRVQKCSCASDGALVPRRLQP
Follistatin-related protein 3 (Homo sapiens), sequence (O95633 whole entry, looked up): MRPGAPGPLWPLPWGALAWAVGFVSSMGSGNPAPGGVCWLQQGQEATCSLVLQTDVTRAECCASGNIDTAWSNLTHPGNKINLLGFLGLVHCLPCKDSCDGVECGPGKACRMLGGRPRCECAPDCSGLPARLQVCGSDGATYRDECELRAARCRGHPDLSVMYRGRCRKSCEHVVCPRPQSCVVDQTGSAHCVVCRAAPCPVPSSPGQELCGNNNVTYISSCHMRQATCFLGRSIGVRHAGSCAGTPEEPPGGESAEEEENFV
Fibroblast growth factor 10 (Homo sapiens), sequence (O15520 whole entry, looked up): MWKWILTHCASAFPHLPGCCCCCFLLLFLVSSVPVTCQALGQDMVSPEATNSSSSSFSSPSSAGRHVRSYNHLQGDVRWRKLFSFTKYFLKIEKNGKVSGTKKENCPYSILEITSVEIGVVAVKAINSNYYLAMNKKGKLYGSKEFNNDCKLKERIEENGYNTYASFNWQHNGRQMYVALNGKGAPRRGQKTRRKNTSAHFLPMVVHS
Epidermal growth factor receptor (Homo sapiens), sequence (P00533 whole entry, looked up): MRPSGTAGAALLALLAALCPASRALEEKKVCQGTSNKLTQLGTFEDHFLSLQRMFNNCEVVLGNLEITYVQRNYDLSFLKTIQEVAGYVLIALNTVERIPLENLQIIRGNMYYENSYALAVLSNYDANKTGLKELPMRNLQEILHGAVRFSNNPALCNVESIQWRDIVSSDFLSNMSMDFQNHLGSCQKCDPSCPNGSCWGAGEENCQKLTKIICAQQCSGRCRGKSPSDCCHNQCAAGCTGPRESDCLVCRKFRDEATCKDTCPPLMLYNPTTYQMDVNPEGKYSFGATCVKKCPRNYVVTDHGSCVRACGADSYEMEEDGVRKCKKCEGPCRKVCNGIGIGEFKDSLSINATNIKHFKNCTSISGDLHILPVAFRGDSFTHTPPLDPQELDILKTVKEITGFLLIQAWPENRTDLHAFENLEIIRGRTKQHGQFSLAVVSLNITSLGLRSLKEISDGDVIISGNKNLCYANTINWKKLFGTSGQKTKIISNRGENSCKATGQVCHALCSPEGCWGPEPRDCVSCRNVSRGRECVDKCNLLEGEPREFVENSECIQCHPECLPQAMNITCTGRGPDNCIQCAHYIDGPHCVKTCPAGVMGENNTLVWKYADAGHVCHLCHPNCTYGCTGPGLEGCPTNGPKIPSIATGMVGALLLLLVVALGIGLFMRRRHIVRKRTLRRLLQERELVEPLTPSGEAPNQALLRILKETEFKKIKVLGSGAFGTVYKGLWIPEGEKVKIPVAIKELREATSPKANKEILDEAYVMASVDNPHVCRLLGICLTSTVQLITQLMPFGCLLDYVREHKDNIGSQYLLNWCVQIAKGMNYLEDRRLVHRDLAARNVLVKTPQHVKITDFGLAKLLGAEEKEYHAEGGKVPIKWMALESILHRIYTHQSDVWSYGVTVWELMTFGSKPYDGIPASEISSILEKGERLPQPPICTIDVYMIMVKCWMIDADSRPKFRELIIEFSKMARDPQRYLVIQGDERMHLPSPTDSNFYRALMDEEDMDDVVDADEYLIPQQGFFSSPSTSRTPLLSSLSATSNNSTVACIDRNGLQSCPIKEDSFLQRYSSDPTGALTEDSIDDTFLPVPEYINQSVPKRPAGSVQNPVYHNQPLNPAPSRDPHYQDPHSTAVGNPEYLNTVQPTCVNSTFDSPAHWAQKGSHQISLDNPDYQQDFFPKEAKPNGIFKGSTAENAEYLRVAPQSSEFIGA
Torsin-1A-interacting protein 1 (Homo sapiens), sequence (Q5JTV8 whole entry, looked up): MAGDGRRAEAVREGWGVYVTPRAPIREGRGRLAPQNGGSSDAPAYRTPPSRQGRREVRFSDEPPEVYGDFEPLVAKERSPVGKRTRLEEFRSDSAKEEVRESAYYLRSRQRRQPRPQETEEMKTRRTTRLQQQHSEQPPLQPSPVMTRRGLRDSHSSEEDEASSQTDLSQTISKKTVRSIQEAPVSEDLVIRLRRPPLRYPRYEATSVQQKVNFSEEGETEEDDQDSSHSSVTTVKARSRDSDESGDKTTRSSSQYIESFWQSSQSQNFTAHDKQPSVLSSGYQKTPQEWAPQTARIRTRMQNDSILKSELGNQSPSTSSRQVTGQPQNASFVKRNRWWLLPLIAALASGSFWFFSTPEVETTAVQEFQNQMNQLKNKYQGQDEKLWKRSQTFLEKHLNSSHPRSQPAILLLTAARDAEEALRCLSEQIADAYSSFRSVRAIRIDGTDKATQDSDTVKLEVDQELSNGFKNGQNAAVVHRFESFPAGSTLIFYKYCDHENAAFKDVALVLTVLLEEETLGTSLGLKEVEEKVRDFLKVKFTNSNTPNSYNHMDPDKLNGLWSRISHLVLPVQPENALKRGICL

For the compound `C=C(COC)C(=O)CC[C@@H](OC(=O)c1ccccc1-c1ccccc1C(=O)O)c1cccc(OCCO)c1`, the composite z-score is 0.147 in test [1]; -0.0386 in test [2]; 0.0203 in test [3]; 0.552 in test [5]; -0.116 in test [6]; -0.837 in [7]. Besides, the composite z-score in test [8] is -0.0053; in test [9], -0.0221; in test [10] it was 1.19; in test [11], -1.75; in test [13] it was 0.0941; in test [14] it was -1.17. Further, the composite z-score in [15] is -1.09; in test [16], -0.096; in test [17] it was -0.153; in [18], 0.176; in test [19], 0.671; in test [20], 1.02. Moreover, the z-score was 0.306 (inactive) in test [4] and -0.54 in [12].

Consider `NC(=O)NCC#Cc1ccc2c(c1)[C@]1(C(=O)N2)[C@H](c2ccc(OCCO)cc2)N2[C@H](c3ccccc3)[C@H](c3ccccc3)OC(=O)[C@H]2[C@@H]1C(=O)Nc1nc2ccccc2s1`, for which the composite z-score in test [1] is 0.0284; in test [2], 0.918; in test [3] it was 1.2; in test [5], 0.178; in test [6], -0.282; in test [7] it was -0.345. In addition, the composite z-score in test [8] is 0.224; in test [9], -0.463; in test [10], 1.35; in test [11], -0.107; in test [13], -0.64; in [14], 0.728. The composite z-score is 0.789 in test [15]; -0.184 in [16]; 0.046 in [17]; 0.339 in test [18]; 0.173 in test [19]; 1.03 in test [20]. In addition, the z-score in [4] is -1 (inactive); in test [12], -0.495.

Consider `CCCCC(=C=CC[C@@H](O)c1ccc(OCCO)cc1)C[C@@H](O)c1cc(Cl)cc(Cl)c1O`, for which the composite z-score in test [1] is 0.157; in test [2] it was 0.279; in [3] it was 0.577; in [5], 0.697; in test [6] it was -0.167; in test [7] it was -0.723. The composite z-score in test [8] was -0.0492; in [9], -0.344; in [10], 0.588; in test [11], -0.258; in test [13], -0.0836; in [14], 0.863. The composite z-score in [15] is 0.83; in test [16] it was -0.124; in test [17], -0.221; in [18] it was 0.342; in [19], 0.497; in [20] it was 0.166. For the same compound, the values for the z-score in test [4] and in [12] were -2 (inactive) and -1.99, respectively.

For `C=CCN1C(=O)[C@]2(O[C@H](CCn3cc([C@H](O)c4ccccc4)nn3)[C@@H]([Si](C)(C)c3ccc(OC)cc3)[C@@H]2C)c2cc(N3CCOC3=O)ccc21`, the composite z-score was 0.147 in test [1]; -0.228 in [2]; 0.0778 in test [3]; -0.57 in test [5]; 0.387 in test [6]; -0.754 in test [7]. The composite z-score was -0.577 in test [8]; -0.272 in test [9]; 0.147 in [10]; 0.724 in test [11]; -0.69 in test [13]; -0.169 in test [14]. The composite z-score in test [15] was -0.367; in test [16], -0.16; in test [17], -0.043; in test [18], -0.176; in test [19], 0.525; in [20], 0.479. Moreover, the z-score in [4] was -2.35 (inactive); in test [12] it was -3.64.

`C=CCC(OC(C)=O)[C@@H]1[C@@H](N(Cc2ccc(-c3ccccc3)cc2)C(=O)c2ccc(-c3ccccc3)cc2)c2cc(OCCCO)ccc2N1C(=O)c1ccc(-c2ccccc2)cc1` (stereo not given in full): the composite z-score in [1] was -0.104; in test [2] it was 0.603; in test [3], 0.672; in [5] it was -0.132; in [6] it was -0.0347; in [7], -0.137. In addition, the composite z-score in [8] is 0.145; in test [9] it was -0.141; in test [10], 1.11; in [11] it was -0.172; in [13] it was 0.337; in test [14], 0.681. The composite z-score is 0.92 in [15]; -0.11 in test [16]; -0.324 in [17]; 0.347 in test [18]; 0.315 in test [19]; 0.459 in test [20]. For the same compound, the results for the z-score in [4] and in [12] were -1.34 (inactive) and 0.967, respectively.

For the compound `CC(C)(C)OC(=O)CC[C@@]12N=C(c3ccc(OCCCO)cc3)O[C@@H]1c1ccccc1CN(Cc1ccccc1)C2=O`, the composite z-score in [1] worked out at 1.39; in test [2], 0.578; in test [3] it was 0.505; in test [5], 1.14; in test [6], 1.19; in test [7] it was 0.12. In addition, the composite z-score is 0.459 in test [8]; 0.388 in [9]; 0.682 in [10]; 0.33 in test [11]; -0.152 in test [13]; 0.927 in test [14]. Besides, the composite z-score in test [15] was 0.368; in [16] it was -0.0981; in test [17] it was 1.23; in [18] it was 0.36; in test [19], 0.886; in test [20], 0.941. Further, the z-score in test [4] is -0.0992 (inactive); in test [12], -2.92.
